NOMO-1 viab: STK33 inhibitor candidate reducing NOMO-1 cell viability | NOMO-1 AML viability, CellTiter-Glo luminescence, 72 h | actives 7.5% (n = 37,000) | inhibition, % (no concentration beside the values); in the data active = inhibition above about 80%; inconclusive = no clear call, values can overlap the other calls
PD-1 reversal: reversal of PD-1 mediated T-cell inhibition | activation, % (test concentration not listed) | 29,000 tested, under 10 active | primary human CD4 T cells, PD-L1 beads, CellTiter-Glo 96 h; call rule not given here
STK33 kin inh: inhibitors of human STK33 kinase; Q9BYT3; ADP-Glo luminescence, MBP substrate; actives 0.44% (n = 27,000); inhibition, % at 12.5 µM; in the data active = inhibition above about 20%; inconclusive = no clear call, values can overlap the other calls
Target sequence (Q9BYT3 whole entry, looked up): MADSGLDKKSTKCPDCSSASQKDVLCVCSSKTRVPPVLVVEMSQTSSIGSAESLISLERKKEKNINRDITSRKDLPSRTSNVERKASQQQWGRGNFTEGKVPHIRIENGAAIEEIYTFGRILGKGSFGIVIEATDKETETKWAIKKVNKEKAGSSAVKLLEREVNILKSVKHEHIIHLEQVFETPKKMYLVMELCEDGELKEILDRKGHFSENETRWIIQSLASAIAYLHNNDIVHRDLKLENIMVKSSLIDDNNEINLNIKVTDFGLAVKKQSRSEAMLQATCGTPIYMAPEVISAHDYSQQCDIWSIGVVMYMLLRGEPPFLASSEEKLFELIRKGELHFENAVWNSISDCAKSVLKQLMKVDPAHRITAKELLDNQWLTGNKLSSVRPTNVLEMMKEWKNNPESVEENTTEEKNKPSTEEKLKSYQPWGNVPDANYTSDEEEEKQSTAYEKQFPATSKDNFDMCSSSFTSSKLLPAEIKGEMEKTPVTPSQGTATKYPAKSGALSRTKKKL
Large screens that a line does not name were inactive. Only a selection was taken, and hits are over-represented in it overall.

C[C@H](CO)N1C[C@H](C)[C@H](CN(C)Cc2ccc(Oc3ccccc3)cc2)Oc2ccc(NC(=O)Nc3ccc(F)cc3)cc2C1=O	none (no result: STK33 kin inh)
COc1ccc(NC(=O)Nc2ccc3c(c2)CC(=O)N([C@@H](C)CO)C[C@H](C)[C@H](CN(C)S(=O)(=O)c2ccc(C)cc2)O3)cc1	NOMO-1 viab 128 (no result: PD-1 reversal, STK33 kin inh)
C[C@H]1CN([C@@H](C)CO)C(=O)c2cc(NC(=O)Nc3ccc(F)cc3)ccc2O[C@@H]1CN(C)Cc1ccc(C(F)(F)F)cc1	none (no result: STK33 kin inh)
C=CCN1C(=O)C(O)(CC(=O)c2ccc(OC)c([N+](=O)[O-])c2)c2ccccc21 (stereo unspecified)	NOMO-1 viab 118.9
Cc1ccc(C(=O)CC2(O)C(=O)N(CCCC#N)c3ccccc32)o1 (stereo unspecified)	none
COc1ccc(NC(=O)CSC2=C(C#N)C(c3ccc(Cl)cc3)CC(=O)N2)cc1 (stereo unspecified)	none
Cc1ccnc(NC(c2cccc(Cl)c2)c2ccc3ccc(C)nc3c2O)c1 (stereo unspecified)	NOMO-1 viab 118 (no result: PD-1 reversal)
CS(=O)(=O)N(CC(=O)Nc1ccc(F)cc1)c1cccc2ccccc12	none (no result: PD-1 reversal)
COC(=O)c1c(NC(=S)Nc2ccn(C)n2)sc(C)c1-c1ccccc1	none
CC1(C)CC(=O)C(C=NC(CO)(CO)CO)=C(O)C1	none (no result: STK33 kin inh)
COc1ccc(S(=O)(=O)N(C)C[C@H]2Oc3ccc(NC(=O)Nc4ccc(C(F)(F)F)cc4)cc3C(=O)N([C@H](C)CO)C[C@@H]2C)cc1	none
C[C@@H]1CN([C@@H](C)CO)C(=O)c2cc(NC(=O)Nc3cccc4ccccc34)ccc2O[C@@H]1CN(C)C(=O)Nc1ccc(C(F)(F)F)cc1	none
Cc1c(C)c(C)c(C(=O)c2ccccc2C(=O)NCc2cccnc2)c(C)c1C	none (no result: STK33 kin inh)
CCCCC/C=C/C(=O)CCc1ccc(O)c(OC)c1	NOMO-1 viab 118.0
Cc1ccc2c(CC(=O)NCc3ccco3)coc2c1C	NOMO-1 viab 114.9
OC(CNC1CCCC1)Cn1c2ccccc2c2ccccc21 (stereo unspecified)	NOMO-1 viab 96
CN1CCN(CC(=O)N2N=C(c3c(-c4ccccc4)c4cc(Cl)ccc4[nH]c3=O)CC2c2ccccc2)CC1 (stereo unspecified)	NOMO-1 viab 124
COc1ccc(OC)c(NC(=O)COc2ccc(C(=O)Nc3ccc(Cl)cc3)cc2)c1	none (no result: PD-1 reversal)
CCc1ccc(-n2c(C)nnc2SCC(=O)Nc2ccc(OC)cc2)cc1	none
Cc1ccc2ccc(C(Nc3ccccn3)c3c(F)cccc3Cl)c(O)c2n1 (stereo unspecified)	NOMO-1 viab 110
FC(F)(F)c1nc2ccc(Cl)cc2[nH]1	NOMO-1 viab 121 (no result: STK33 kin inh)
C[C@@H]1CN([C@H](C)CO)C(=O)c2cc(NC(=O)Nc3cccc4ccccc34)ccc2O[C@@H]1CN(C)Cc1ccncc1	none (no result: STK33 kin inh)
COc1ccc(OC)c(NC(=O)COc2ccc3c4c(c(=O)oc3c2C)CCC4)c1	none
COc1ccc(C(=O)COc2ccc(NC(=O)c3cccc([N+](=O)[O-])c3)cc2)cc1	none
C=CC(C)(C)[C@@]12C[C@H]3C(=O)Nc4ccccc4C(=O)N3[C@@H]1Nc1ccccc12	NOMO-1 viab 92
Cc1cccc(OCC(=O)Nc2cccc(-c3nc4ccccc4[nH]3)c2)c1C	none
COc1ccccc1-c1cc(-c2ccccc2)nc(SCC(=O)c2cc3ccccc3oc2=O)c1C#N	none (no result: PD-1 reversal)
C=C(C)[C@@]12O[C@@H]1[C@@]1(C)C(=CC2=O)CC[C@@H](O)[C@@H]1C	NOMO-1 viab 114
C[C@@H]1CN([C@H](C)CO)C(=O)c2cccc(NS(=O)(=O)c3ccccc3)c2O[C@@H]1CN(C)Cc1ccc(-c2ccccc2)cc1	none (no result: STK33 kin inh)
C[C@H](CO)N1C[C@H](C)[C@H](CN(C)Cc2ccc(C(=O)Nc3ccccc3N)cc2)Oc2ccc(NC(=O)Nc3ccccc3)cc2C1=O	NOMO-1 viab inconclusive (no result: STK33 kin inh)
COc1ccc(-n2c(SCC(=O)Nc3ccccc3C(F)(F)F)nnc2-c2ccccc2)cc1	none
COC(=O)c1cn(CC(=O)Nc2ccccc2C(F)(F)F)c2ccccc12	none (no result: PD-1 reversal)
CCC(C)(C)NC(=S)Nc1cccc(OC)c1	none (no result: STK33 kin inh)
O=C(O)CCc1ccc(-c2ccc(Cl)cc2)n1-c1ccc(C(=O)O)cc1	none
C[C@@H]1CCCCO[C@@H](CN(C)CC2CCCCC2)[C@@H](C)CN([C@H](C)CO)C(=O)c2cc(NC(=O)Nc3ccc(F)cc3)ccc2O1	NOMO-1 viab 115
CC(=O)N1CCN(c2ccc([N+](=O)[O-])c(NCc3cccnc3)c2)CC1	none

High-throughput results as filed in PubChem.
